The text below walks through data of paper PMC11006913.

Common to all, as to assay: PBM; 200 nM protein, PBS
Holding throughout (settings): dsDNA, one strand shown

Assay [1] addresses NKX2-5 (Homo sapiens, UniProt P52952 125-210, R139K).
In assay [2] the target is T1, NKX2-4 (Homo sapiens, UniProt Q9H2Z4 175-261, P217L).
T1 sequence: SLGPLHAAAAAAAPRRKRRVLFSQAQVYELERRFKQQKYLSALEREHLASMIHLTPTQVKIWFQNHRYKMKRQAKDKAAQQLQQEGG

For assay [3], the target named is T2, NKX2-4 (Homo sapiens, UniProt Q9H2Z4 175-261, T231S).
T2 sequence: T1 sequence with L43P, T57S

The target of assay [4] is T3, NKX2-4 (Homo sapiens, UniProt Q9H2Z4 175-261).
T3 sequence: T1 sequence with L43P

Assay [5] has as its target T4, NKX2-6 (Homo sapiens, UniProt A6NCS4 118-204, R150C).
T4 sequence: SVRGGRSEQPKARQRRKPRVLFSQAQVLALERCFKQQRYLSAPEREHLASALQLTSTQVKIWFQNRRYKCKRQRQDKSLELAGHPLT

Assay [6] addresses T5, NKX2-6 (Homo sapiens, UniProt A6NCS4 118-204).
T5 sequence: T4 sequence with C33R

For assay [7], the target named is T6, NKX2-4 (Homo sapiens, UniProt Q9H2Z4 175-261, R246Q).
T6 sequence: T1 sequence with L43P, R72Q

The target of assay [8] is T7, NKX2-6 (Homo sapiens, UniProt A6NCS4 118-204, F151L).
T7 sequence: T4 sequence with C33R, F34L

The target in assay [9] is NKX3-2 (Homo sapiens, UniProt P78367 192-278, P234S).
Assay [10] addresses NKX2-5 (Homo sapiens, UniProt P52952 125-210).
Assay [11] concerns the target HOXB4 (Homo sapiens, UniProt P17483 148-234).
The target in assay [12] is HOXB4 (Homo sapiens, UniProt P17483 148-234, V174I).
Assay [13] concerns the target T8, VENTX (Homo sapiens, UniProt O95231 78-163, R121Q).
T8 sequence: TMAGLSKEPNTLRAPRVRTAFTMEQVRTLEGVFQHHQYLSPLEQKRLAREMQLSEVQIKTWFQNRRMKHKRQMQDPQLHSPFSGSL

The target in assay [14] is T9, VENTX (Homo sapiens, UniProt O95231 78-163).
T9 sequence: T8 sequence with Q44R

The target of assay [15] is T10, VENTX (Homo sapiens, UniProt O95231 78-163, Y115F).
T10 sequence: T8 sequence with Y38F, Q44R

Assay [16] has as its target HOXB6 (Homo sapiens, UniProt P17509 132-218, K202E).
Assay [17] has as its target NKX3-2 (Homo sapiens, UniProt P78367 192-278).
The target of assay [18] is ALX1 (Homo sapiens, UniProt Q15699 118-204, L144V).
Assay [19] concerns the target ALX1 (Homo sapiens, UniProt Q15699 118-204, L144R).
In assay [20] the target is ALX1 (Homo sapiens, UniProt Q15699 118-204).

Where a chain is given by its changes, count along the chain named.

NKX3-2 (Homo sapiens, UniProt P78367 192-278), sequence (P78367 192-278): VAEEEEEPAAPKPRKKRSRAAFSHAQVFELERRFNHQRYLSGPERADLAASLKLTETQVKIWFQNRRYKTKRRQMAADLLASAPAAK
NKX2-5 (Homo sapiens, UniProt P52952 125-210, R139K), sequence (P52952 125-210 R139K): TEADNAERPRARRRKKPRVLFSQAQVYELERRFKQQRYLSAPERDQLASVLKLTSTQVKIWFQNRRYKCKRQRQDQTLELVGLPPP
NKX2-5 (Homo sapiens, UniProt P52952 125-210), sequence (P52952 125-210): as the sequence (P52952 125-210 R139K) above, with K15R counted along it
NKX3-2 (Homo sapiens, UniProt P78367 192-278, P234S), sequence (P78367 192-278 P234S): as the sequence (P78367 192-278) above, with P43S counted along it
ALX1 (Homo sapiens, UniProt Q15699 118-204, L144V), sequence (Q15699 118-204 L144V): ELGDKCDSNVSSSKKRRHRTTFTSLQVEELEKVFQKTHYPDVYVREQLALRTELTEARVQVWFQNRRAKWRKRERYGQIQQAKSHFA
HOXB6, sequence (P17509 132-218 K202E): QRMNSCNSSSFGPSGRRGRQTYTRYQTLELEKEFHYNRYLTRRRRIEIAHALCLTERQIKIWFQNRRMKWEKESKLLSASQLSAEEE
ALX1 (Homo sapiens, UniProt Q15699 118-204), sequence (Q15699 118-204): as the sequence (Q15699 118-204 L144V) above, with V27L counted along it
HOXB4 (Homo sapiens, UniProt P17483 148-234), sequence (P17483 148-234): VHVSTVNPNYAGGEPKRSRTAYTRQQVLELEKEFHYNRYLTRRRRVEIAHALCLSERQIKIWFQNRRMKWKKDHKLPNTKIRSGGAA
HOXB4 (Homo sapiens, UniProt P17483 148-234, V174I), sequence (P17483 148-234 V174I): as the sequence (P17483 148-234) above, with V27I counted along it
ALX1 (Homo sapiens, UniProt Q15699 118-204, L144R), sequence (Q15699 118-204 L144R): as the sequence (Q15699 118-204 L144V) above, with V27R counted along it

As for ACACTTAT, the binding signal was 12.7 upbm affinity estimate (log intensity, higher = more binding, comparable within an allelic series) in assay [1]; 12.6 upbm affinity estimate (log intensity, higher = more binding, comparable within an allelic series) in assay [2]; 12.9 upbm affinity estimate (log intensity, higher = more binding, comparable within an allelic series) in assay [3]; 12.4 upbm affinity estimate (log intensity, higher = more binding, comparable within an allelic series) in assay [4]; 11.9 upbm affinity estimate (log intensity, higher = more binding, comparable within an allelic series) in assay [5]; 13.6 upbm affinity estimate (log intensity, higher = more binding, comparable within an allelic series) in [6]. Further, the binding signal in [7] is 13.1 upbm affinity estimate (log intensity, higher = more binding, comparable within an allelic series); in assay [8], 11.1 upbm affinity estimate (log intensity, higher = more binding, comparable within an allelic series); in [9], 12.5 upbm affinity estimate (log intensity, higher = more binding, comparable within an allelic series); in assay [10] it was 12.6 upbm affinity estimate (log intensity, higher = more binding, comparable within an allelic series).
For the sequence CACGCGTG, the binding signal in assay [1] is 8.8 upbm affinity estimate (log intensity, higher = more binding, comparable within an allelic series); in assay [11], 7.77 upbm affinity estimate (log intensity, higher = more binding, comparable within an allelic series); in [12], 7.9 upbm affinity estimate (log intensity, higher = more binding, comparable within an allelic series); in assay [10], 8.74 upbm affinity estimate (log intensity, higher = more binding, comparable within an allelic series).
Regarding GCACTTAA, the binding signal in [1] is 13.1 upbm affinity estimate (log intensity, higher = more binding, comparable within an allelic series); in assay [2] it was 12.6 upbm affinity estimate (log intensity, higher = more binding, comparable within an allelic series); in [13], 10.2 upbm affinity estimate (log intensity, higher = more binding, comparable within an allelic series); in assay [14] it was 10.9 upbm affinity estimate (log intensity, higher = more binding, comparable within an allelic series); in assay [3], 13 upbm affinity estimate (log intensity, higher = more binding, comparable within an allelic series); in [15], 10.3 upbm affinity estimate (log intensity, higher = more binding, comparable within an allelic series). Besides, the binding signal in [4] was 12.5 upbm affinity estimate (log intensity, higher = more binding, comparable within an allelic series); in assay [16] it was 9.75 upbm affinity estimate (log intensity, higher = more binding, comparable within an allelic series); in assay [5], 12 upbm affinity estimate (log intensity, higher = more binding, comparable within an allelic series); in [6] it was 13.8 upbm affinity estimate (log intensity, higher = more binding, comparable within an allelic series); in [7] it was 13.2 upbm affinity estimate (log intensity, higher = more binding, comparable within an allelic series); in [8], 11.6 upbm affinity estimate (log intensity, higher = more binding, comparable within an allelic series). The binding signal in assay [9] was 12.9 upbm affinity estimate (log intensity, higher = more binding, comparable within an allelic series); in assay [10] it was 13 upbm affinity estimate (log intensity, higher = more binding, comparable within an allelic series); in assay [17] it was 13.1 upbm affinity estimate (log intensity, higher = more binding, comparable within an allelic series).
Consider CTTAAGTA, for which the binding signal in [1] was 12.9 upbm affinity estimate (log intensity, higher = more binding, comparable within an allelic series); in assay [2], 12.6 upbm affinity estimate (log intensity, higher = more binding, comparable within an allelic series); in [3], 12.9 upbm affinity estimate (log intensity, higher = more binding, comparable within an allelic series); in assay [4], 12.5 upbm affinity estimate (log intensity, higher = more binding, comparable within an allelic series); in assay [5], 11.7 upbm affinity estimate (log intensity, higher = more binding, comparable within an allelic series); in [18] it was 9.02 upbm affinity estimate (log intensity, higher = more binding, comparable within an allelic series). Moreover, the binding signal in assay [6] is 13.7 upbm affinity estimate (log intensity, higher = more binding, comparable within an allelic series); in assay [19] it was 8.85 upbm affinity estimate (log intensity, higher = more binding, comparable within an allelic series); in [7] it was 13.1 upbm affinity estimate (log intensity, higher = more binding, comparable within an allelic series); in assay [8], 10.9 upbm affinity estimate (log intensity, higher = more binding, comparable within an allelic series); in assay [20] it was 9.39 upbm affinity estimate (log intensity, higher = more binding, comparable within an allelic series); in [10] it was 12.8 upbm affinity estimate (log intensity, higher = more binding, comparable within an allelic series).
For ACCAGCTG, the binding signal in assay [1] was 8.74 upbm affinity estimate (log intensity, higher = more binding, comparable within an allelic series); in assay [13] it was 7.92 upbm affinity estimate (log intensity, higher = more binding, comparable within an allelic series); in assay [14], 8.2 upbm affinity estimate (log intensity, higher = more binding, comparable within an allelic series); in assay [15], 8.14 upbm affinity estimate (log intensity, higher = more binding, comparable within an allelic series); in assay [10], 9.02 upbm affinity estimate (log intensity, higher = more binding, comparable within an allelic series).
AAGTACCC: the binding signal in [1] was 12.4 upbm affinity estimate (log intensity, higher = more binding, comparable within an allelic series); in assay [2], 12.4 upbm affinity estimate (log intensity, higher = more binding, comparable within an allelic series); in [3], 12.9 upbm affinity estimate (log intensity, higher = more binding, comparable within an allelic series); in assay [4], 12.3 upbm affinity estimate (log intensity, higher = more binding, comparable within an allelic series); in assay [5], 11.7 upbm affinity estimate (log intensity, higher = more binding, comparable within an allelic series); in [6], 13.4 upbm affinity estimate (log intensity, higher = more binding, comparable within an allelic series). The binding signal in [7] was 12.9 upbm affinity estimate (log intensity, higher = more binding, comparable within an allelic series); in assay [8], 10.5 upbm affinity estimate (log intensity, higher = more binding, comparable within an allelic series); in [9], 12.8 upbm affinity estimate (log intensity, higher = more binding, comparable within an allelic series); in assay [10], 12.2 upbm affinity estimate (log intensity, higher = more binding, comparable within an allelic series); in [17], 12.8 upbm affinity estimate (log intensity, higher = more binding, comparable within an allelic series).
Turning to CAAGTGGC, the binding signal in assay [1] is 12.5 upbm affinity estimate (log intensity, higher = more binding, comparable within an allelic series); in assay [2] it was 12.4 upbm affinity estimate (log intensity, higher = more binding, comparable within an allelic series); in [3] it was 12.8 upbm affinity estimate (log intensity, higher = more binding, comparable within an allelic series); in assay [4] it was 12.3 upbm affinity estimate (log intensity, higher = more binding, comparable within an allelic series); in assay [5] it was 11.7 upbm affinity estimate (log intensity, higher = more binding, comparable within an allelic series); in assay [6] it was 13.4 upbm affinity estimate (log intensity, higher = more binding, comparable within an allelic series). Besides, the binding signal in assay [7] was 12.9 upbm affinity estimate (log intensity, higher = more binding, comparable within an allelic series); in [8], 10.7 upbm affinity estimate (log intensity, higher = more binding, comparable within an allelic series); in assay [9] it was 12.5 upbm affinity estimate (log intensity, higher = more binding, comparable within an allelic series); in assay [10], 12.4 upbm affinity estimate (log intensity, higher = more binding, comparable within an allelic series); in assay [17] it was 12.6 upbm affinity estimate (log intensity, higher = more binding, comparable within an allelic series).
